From PubChem BioAssay (NCI)
The panel holds about 83,000 compounds, 20% with a hit somewhere; the sample as a whole holds those more often.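 Single-dose data. Exposure time 48 hours. Values below 10 considered active.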 Activity calls are given as the source filed them.

How the values were obtained:
Assay in all cases: NCI-60 one-dose screen, 48 h (100 = growth as untreated, 0 = no growth, -100 = all killed)
Details in all cases: 10 µM unless noted
T-47D breast = test system: T-47D breast
BT-549 breast = test system: BT-549 breast
MDA-MB-435 melanoma = test system: MDA-MB-435 melanoma
SW-620 colon = test system: SW-620 colon
MCF7 breast = test system: MCF7 breast
HCT-116 colon = test system: HCT-116 colon
HCC-2998 colon = test system: HCC-2998 colon
KM12 colon = test system: KM12 colon

Measured: growth

c1ccc(Nc2nc(-c3ccccn3)cs2)nc1
inactive: T-47D breast 26.4% | BT-549 breast 43.9% | MDA-MB-435 melanoma 30.9% | SW-620 colon 30.2% | MCF7 breast 14.7% | HCT-116 colon 10.3% | HCC-2998 colon 38.3% | KM12 colon 29%

COc1cc(/C=C2\C(=O)ON=C2C)cc(OC)c1OC
inactive: T-47D breast 97.9% | BT-549 breast 112% | MDA-MB-435 melanoma 102% | SW-620 colon 97.7% | MCF7 breast 97% | HCT-116 colon 104% | HCC-2998 colon 94.5% | KM12 colon 100%

NNC(=O)c1nc(N)n(-c2ccc(S(N)(=O)=O)cc2)n1
inactive: T-47D breast 93.5% | BT-549 breast 92.7% | MDA-MB-435 melanoma 97.8% | SW-620 colon 96% | MCF7 breast 102% | HCT-116 colon 95.3% | HCC-2998 colon 101% | KM12 colon 95.5%

COc1ccc(-c2csc(C3=C(O)CN(C(C)C)C3=N)n2)cc1OC
inactive: T-47D breast 91.4% | BT-549 breast 112% | MDA-MB-435 melanoma 116% | SW-620 colon 104% | MCF7 breast 129% | HCT-116 colon 96.3% | HCC-2998 colon 116% | KM12 colon 99.6%

Cc1cc(C)c(-c2c(C)cc(C)cc2CBr)c(CBr)c1
inactive: T-47D breast 69.8% | BT-549 breast 79.2% | MDA-MB-435 melanoma 77% | SW-620 colon 78.5% | MCF7 breast 67.1% | HCT-116 colon 49.4% | HCC-2998 colon 103% | KM12 colon 80.3%

O=c1c2cc(F)ccc2sc2c(NCCN3CCCCC3)nc3ccccc3c12
inactive: T-47D breast 66.9% | BT-549 breast 75.1% | MDA-MB-435 melanoma 29.5% | SW-620 colon 29.1% | MCF7 breast 15.8% | HCT-116 colon 25.3% | HCC-2998 colon 13.9% | KM12 colon 29%

O=C(NCCCNc1cc(-c2cn(-c3ccccc3)nc2-c2cccc(O)c2)ccn1)c1ccccc1
active: T-47D breast -13.8% | MDA-MB-435 melanoma -10.5% | SW-620 colon -32.4% | HCC-2998 colon -26.1%
inactive: BT-549 breast 10.3% | MCF7 breast 23% | HCT-116 colon 24.8% | KM12 colon 20.2%

NC1=NCc2nc3ccccc3c(=O)n2C1
inactive: T-47D breast 113% | BT-549 breast 113% | MDA-MB-435 melanoma 100% | SW-620 colon 103% | MCF7 breast 105% | HCT-116 colon 101% | HCC-2998 colon 88.8% | KM12 colon 100%

CC1=CN2C(=O)C3C4=C(CCCC4)SC3N=C2CN1c1c(C)cccc1C (stereo not drawn)
inactive: T-47D breast 81.1% | BT-549 breast 108% | MDA-MB-435 melanoma 94.4% | SW-620 colon 88.9% | MCF7 breast 112% | HCT-116 colon 55% | HCC-2998 colon 97.3% | KM12 colon 97.4%

CCCCCS(=O)(=O)Nc1ccc(C(=O)O)cc1
inactive: T-47D breast 89.2% | BT-549 breast 107% | MDA-MB-435 melanoma 106% | SW-620 colon 106% | MCF7 breast 97% | HCT-116 colon 102% | HCC-2998 colon 114% | KM12 colon 103%

COc1cc(/C=C/C(=O)c2c(C)nc3ccccc3c2/C=C/c2ccc(C)cc2)cc(OC)c1OC
active: SW-620 colon 3.22% | HCT-116 colon -70.3% | HCC-2998 colon -21.3%
inactive: T-47D breast 19% | BT-549 breast 35.6% | MDA-MB-435 melanoma 11.1% | MCF7 breast 17.1% | KM12 colon 13.2%

COc1ccc(-c2nc3sccn3c2-c2cc(-c3cc(OC)c(OC)c(OC)c3)on2)cc1
inactive: T-47D breast 51.9% | BT-549 breast 98.6% | MDA-MB-435 melanoma 102% | SW-620 colon 105% | MCF7 breast 88.5% | HCT-116 colon 85.5% | HCC-2998 colon 98.2% | KM12 colon 90.5%

CNC(=O)c1cc(Oc2cccc3nc(Nc4ccc(F)c(Cl)c4)ccc23)ccn1
inactive: T-47D breast 66% | BT-549 breast 62.9% | MDA-MB-435 melanoma 60.5% | SW-620 colon 20.3% | MCF7 breast 35.1% | HCT-116 colon 17.6% | HCC-2998 colon 101% | KM12 colon 63.5%

O=C(Cc1ccc(F)c(F)c1)Nc1cc(C2(C(F)(F)F)CC2)nn1Cc1ccccc1
active: T-47D breast -8.37% | MDA-MB-435 melanoma 0.174% | MCF7 breast -7.28% | HCT-116 colon 6.07% | KM12 colon 1.89%
inactive: BT-549 breast 14.9% | SW-620 colon 11.5% | HCC-2998 colon 17.2%

O=C(NCCCNc1cc(-c2cn(-c3ccccc3)nc2-c2cccc(O)c2)ccn1)c1ccc(F)cc1
inactive: MCF7 breast 13.7% | HCT-116 colon 10.8% | KM12 colon 12%
active: T-47D breast -10.8% | BT-549 breast -6.04% | MDA-MB-435 melanoma -67.7% | SW-620 colon 5.38% | HCC-2998 colon -60%

Cc1ccc(S(=O)(=O)NCC[C@@H]2C[C@H]2c2cc3ccccc3s2)cc1
inactive: T-47D breast 77.9% | BT-549 breast 102% | MDA-MB-435 melanoma 104% | SW-620 colon 103% | MCF7 breast 93.7% | HCT-116 colon 93.8% | HCC-2998 colon 106% | KM12 colon 96.1%

Cc1ccc(-n2c(-c3ccccc3)c(-c3ccccc3)c3c(SCC(=O)n4[nH]c(N)cc4=O)ncnc32)cc1
inactive: T-47D breast 76.6% | BT-549 breast 99% | MDA-MB-435 melanoma 106% | SW-620 colon 90.3% | MCF7 breast 86.7% | HCT-116 colon 78.2% | HCC-2998 colon 113% | KM12 colon 98.1%

COc1ccc2c(c1)C(=O)/C(=C/c1ccc(OCC(=O)Nc3nccs3)cc1)O2
active: BT-549 breast -84.2% | SW-620 colon -24%
inactive: T-47D breast 75.2% | MDA-MB-435 melanoma 92.5% | MCF7 breast 59.8% | HCT-116 colon 15.6% | HCC-2998 colon 113% | KM12 colon 21.3%

COc1c(CCC[P+](c2ccccc2)(c2ccccc2)c2ccccc2)cc2c(c1OC)OCO2
inactive: BT-549 breast 11.5% | SW-620 colon 13.1% | HCC-2998 colon 24.1%
active: T-47D breast 2.54% | MDA-MB-435 melanoma 2.57% | MCF7 breast 2.19% | HCT-116 colon 5.97% | KM12 colon 4.98%

COc1ccc2c(c1)[nH]c(=O)c1c3cccnc3cn21
inactive: T-47D breast 60.2% | BT-549 breast 45.6% | SW-620 colon 20% | MCF7 breast 20.5% | HCT-116 colon 15.2% | HCC-2998 colon 21.5% | KM12 colon 14.5%
active: MDA-MB-435 melanoma -6.86%

C=CCn1c(C)nc2cc(Nc3nc(Cl)nc4ccccc34)ccc21
inactive: T-47D breast 81.5% | BT-549 breast 94.8% | MDA-MB-435 melanoma 93.3% | SW-620 colon 102% | MCF7 breast 94.6% | HCT-116 colon 91.5% | HCC-2998 colon 101% | KM12 colon 95.2%

COc1ccc(C2c3ccc4ccccc4c3Oc3nc(C)[nH]c(=O)c32)cc1 (stereo not drawn)
inactive: T-47D breast 92.2% | BT-549 breast 109% | MDA-MB-435 melanoma 42.4% | SW-620 colon 97.4% | MCF7 breast 96.1% | HCT-116 colon 107% | HCC-2998 colon 103% | KM12 colon 98.6%

COc1ccc(C2CC(c3cccc(OC)c3)=NN2C(=O)c2cc(OC)c(OC)c(OC)c2)cc1 (stereo not drawn)
inactive: T-47D breast 29% | BT-549 breast 39.5% | SW-620 colon 22.5% | MCF7 breast 16.2% | HCT-116 colon 15.3% | KM12 colon 15.4%
active: MDA-MB-435 melanoma -58.8% | HCC-2998 colon -10.3%

O=C1C=C[C@]2(C[C@@H](c3cccc(C(F)(F)F)c3)O[C@@H](c3cccc(C(F)(F)F)c3)O2)O1
inactive: HCC-2998 colon 18%
active: T-47D breast -49.6% | BT-549 breast -52.4% | MDA-MB-435 melanoma -74.7% | SW-620 colon -48.1% | MCF7 breast -7.92% | HCT-116 colon -70.6% | KM12 colon 6.02%

NS(=O)(=O)c1cnccc1Oc1cccc2cccnc12
inactive: T-47D breast 109% | BT-549 breast 93.3% | MDA-MB-435 melanoma 108% | SW-620 colon 106% | MCF7 breast 93.4% | HCT-116 colon 97% | HCC-2998 colon 95.9% | KM12 colon 107%

CCN(CC)CCn1nc2c3c(cccc3c1=O)-c1ccccc1-2
active: T-47D breast 9.48% | MCF7 breast 4.36%
inactive: BT-549 breast 59.3% | MDA-MB-435 melanoma 39.7% | SW-620 colon 14.3% | HCT-116 colon 16.3% | HCC-2998 colon 34.7% | KM12 colon 34%

N#CCN1C(=O)C2C3=C(CCCC3)SC2N=C1CN1CCCC1 (stereo not drawn)
inactive: T-47D breast 97.2% | BT-549 breast 114% | MDA-MB-435 melanoma 105% | SW-620 colon 95.3% | MCF7 breast 109% | HCT-116 colon 94.2% | HCC-2998 colon 96.9% | KM12 colon 109%

COc1cc(/C=N/Nc2ncc(-c3cc4cc5c(cc4o3)OCO5)s2)cc(OC)c1OC
inactive: T-47D breast 45.9% | BT-549 breast 15.2% | MDA-MB-435 melanoma 18.9% | SW-620 colon 55.4% | MCF7 breast 53.4% | HCT-116 colon 28.5% | HCC-2998 colon 82.1% | KM12 colon 23.5%

Cc1cc(=O)[nH]c(N=Nc2c(O)[nH]c3ccccc23)n1
inactive: T-47D breast 105% | BT-549 breast 99.3% | MDA-MB-435 melanoma 114% | SW-620 colon 110% | MCF7 breast 93.2% | HCT-116 colon 104% | HCC-2998 colon 107% | KM12 colon 108%

NC(=O)c1ccc[n+](Cc2ccc(Cl)cc2Cl)c1
inactive: T-47D breast 85.3% | BT-549 breast 76% | MDA-MB-435 melanoma 107% | SW-620 colon 103% | MCF7 breast 95.7% | HCT-116 colon 80% | HCC-2998 colon 93.3% | KM12 colon 101%

COc1ccc(OC)c2c1[nH]c(=O)c1c3ncccc3cn21
inactive: T-47D breast 39% | BT-549 breast 86.6% | MDA-MB-435 melanoma 28.6% | SW-620 colon 15.2% | HCT-116 colon 21.7% | HCC-2998 colon 36.1% | KM12 colon 32.5%
active: MCF7 breast 8.95%
